# Measurements from PubChem BioAssay (NCI).
# This is part of a sample that, as a whole, favours compounds with a hit. Of some 83,000 tested, about 20% had one in any assay.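 Growth was measured after 48 h exposure to one concentration of compound in 96-well plates. Values under 10 count as active.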 Values without a mark were called inactive. Active and inactive are the calls of the source.
# System: UO-31 renal
# Test: NCI-60 one-dose screen, 48 h (100 = growth as untreated, 0 = no growth, -100 = all killed)
# Details: 10 µM unless noted
# Procedure: Growth inhibition of the UO-31 human tumor cell line is measured as a screen for anti-cancer activity. Cells are grown in 96 well plates and exposed to the test compound for 48 hours. Compounds are tested at a single concentration, which is 10^-5 M for most compounds. The reported endpoint is percent growth (GI% or GIPRCNT), where numbers from 0 - 100% represent growth inhibition, and numbers from -100% - 0 represent cell death. For example, a value of 40 represents 60% growth inhibition. A value of 0 means no net growth occurred over the course of the experiment. A value of -40 indicates 40% of cells at the beginning of the experiment died by the end of the experiment. A value of -100 means all cells are dead at the end of the experiment.
# NCI-60 Human Tumor Cell Lines Screen was performed using the standard one-dose NCI protocol, which is described in more detail at https://dtp.cancer.gov/discovery_development/nci-60/default.htm.
# Compounds with GIPRCNT values below 10 were considered active. Activity score was based on GIPRCNT using the following formula: […]
# Score is 0 for GIPRCNT values of 100 or above, 50 for GIPRCNT values of 0, and 100 for GIPRCNT values of -100.
row,Structure (SMILES),growth
1,C=C1C(=O)O[C@@H]2C[C@@H](C)/C=C\C(=O)[C@](C)(OC(C)=O)C[C@H](OC(=O)/C(C)=C\C)[C@@H]12,-88.6% (active)
2,O=c1oc2ccc(-c3ccc(F)cc3F)cc2c(=O)n1-c1cccc(C(F)(F)F)c1,-18.5% (active)
3,CCc1ccc(NC(=O)N[C@@H](Cc2cccc(F)c2)C(=O)N[C@@H]2C(=O)N3CCC[C@H]3C(=O)N3CCCC[C@H]3C(=O)N[C@@H](C)C(=O)N3C[C@H](C)C[C@H]3C(=O)O[C@H]2C)c(F)c1,26.3%
4,O=C(Nc1ccccc1)Nc1nc2ccc([N+](=O)[O-])cc2s1,8.95% (active)
5,CC(C)SC1=NC(=C(C(=N1)NC2=ClC=CC=C2)C#N)C3=CC=CC=C3,24.7%
6,O=C(/C=C1\C=CN(CCCCF)c2ccccc21)n1ccc2ccccc21,74.2%
7,Nc1ccc(-c2nnc(SCc3ccc(O)c4ncccc34)n2-c2ccccc2)cc1,4.44% (active)
8,O=S(=O)(Nc1cc(Cl)cc(Cl)c1)c1ccc(-c2cnc(C3CC3)o2)cc1,53%
9,CCOc1ccc2nc(NC(=O)Nc3ccccc3C)sc2c1,66.3%
10,CCOC(=O)C1=C(C)Nc2nc3ccccc3n2C1c1ccccc1 (stereo not given),84.9%
11,Clc1ccc(-c2nc3ccc(/C(=N\N=C\c4ccccc4)c4ccccc4)cc3[nH]2)cc1,83.3%
12,O=C(Nc1ccc(Cl)cc1)Nc1nc2ccc([N+](=O)[O-])cc2s1,3.55% (active)
13,COc1cc(/C=C2\SC(=O)NC2=O)ccc1OCC(=O)Nc1ccc(C(=O)/C=C/c2cc3ccccc3nc2Cl)cc1,66.1%
14,CCCCCc1ccc(S(=O)(=O)N(C(C)=O)c2cccc(-c3csc(N(CCN4CCN(C)CC4)C(C)=O)n3)c2)cc1,-69.2% (active)
15,CC1(C)CC[C@]2(C(=O)O)CC[C@]3(C)C(=CCC4[C@@]5(C)C[C@@H](O)[C@@H]6OC(c7cccc([N+](=O)[O-])c7)OC[C@@]6(C)C5CC[C@]43C)C2C1 (stereo not given in full),59.9%
16,CCC(CC)n1c(=O)c(SC2=NC3C(NN2)N(CC)C(=O)N3CC)c(C(=O)O)c2ccccc21 (stereo not given),39.5%
17,O=C(CCCCCCN1CC(=O)N2[C@@H](c3ccccc3)c3[nH]c4ccccc4c3C[C@H]2C1=O)NO,57.1%
18,Nc1n[nH]c2cccc(C#Cc3cccc(NC(=O)c4cccc(OC(F)(F)F)c4)c3)c12,26.9%
19,COc1cc(CNC(=O)Cc2ccccc2[N+](=O)[O-])ccc1OCC(=O)NO,83.1%
20,CC1(COc2ccc3ncc(C#Cc4cncc(C(=O)Nc5cc(C(C)(C)C)on5)c4)n3n2)COC1,26.9%

row,Structure (SMILES),growth
1,Fc1ccc(-c2cc3nc(C(Cl)Cl)nc(-c4cccs4)n3n2)cc1,40.6%
2,Nc1cc(F)ccc1NC(=O)c1ccc(NC(=O)C/C=C/c2cccnc2)cn1,5.53% (active)
3,Clc1ccc(-c2csc(Nc3cccc(Nc4csc(-c5ccc(Cl)cc5)n4)c3)n2)cc1,51.5%
4,CCCCCCNC(=O)Oc1ccc(/C(=C(\C)c2ccc(OC)cc2)c2ccc(OCCN(C)C)cc2)cc1,52.1%
5,CN(C)C(=O)c1ccccc1-n1cnc2ccccc2c1=O,92.8%
6,CCOC(=O)c1c(NCC(=O)Nc2cccc([N+](=O)[O-])c2)sc2c1CCCC2,-17.7% (active)
7,CC[C@@](C)(NC(=O)C(C)(C)NC(=O)[C@@H](NC(=O)[C@@H]1CCCN1C(=O)C(C)(C)NC(=O)[C@H](CC(C)C)NC(=O)CNC(=O)C(C)(C)NC(=O)[C@@H](NC(=O)C(C)(C)NC(=O)[C@H](CCC(N)=O)NC(=O)[C@H](C)NC(=O)C(C)(C)NC(=O)[C@H](C)NC(=O)C(C)(C)NC(=O)[C@@H]1CCCN1C(=O)C(C)(C)NC(C)=O)C(C)C)C(C)C)C(=O)N[C@@H](CCC(N)=O)C(=O)N[C@@H](CCC(N)=O)C(=O)N[C@H](CO)Cc1ccccc1,89.5% [4.25 µM]
8,O=C(/C=C/c1cn(-c2ccccc2)nc1-c1ccc(Cl)cc1)c1cc2ccccc2oc1=O,39.8%
9,COc1ccc2c(ccn2C(=O)N2c3ccccc3Sc3ccccc32)c1,55%
10,C=CCn1c(SCC(=O)Nc2cccc(C(=O)/C=C/c3ccc(Br)cc3)c2)nc2ccccc2c1=O,71.2%
11,NS(=O)(=O)c1ccc(Nc2nc(N/N=C/c3ccc(F)cc3)nc(Nc3ccccc3)n2)cc1,66.2%
12,CC(=O)Nc1ccc(NC(=O)Nc2cccc(-c3nc(-c4ccc(NC(=O)c5cccnc5)cc4Cl)no3)c2)cc1C(F)(F)F,52.9%
13,COc1ccc(C2CC(c3ccc(Nc4nc(NCCO)nc(Nc5ccc(Cl)cc5)n4)cc3)=Nc3c(N)nc(N)nc3N2)cc1 (stereo not given),56.2%
14,COc1ccc(Cn2cc3c(c2-c2ccccc2)CCCc2cnoc2-3)cc1[N+](=O)[O-],55.5%
15,C#C[C@]1(O)CC[C@H]2[C@@H]3CC=C4c5sc(C6CC6)nc5CC[C@]4(C)[C@H]3CC[C@@]21C,68.8%
16,CCN1C(=O)N(CC)C2SC(N/N=C/c3cccs3)=NC21 (stereo not given),53.4%
17,C/C(=N\NC(=S)Nc1ccc(Br)cc1)c1cc2ccccc2oc1=O,19.5%
18,COc1ccc(Cn2cc3c(c2-c2cc(OC)c(OC)c(OC)c2)CCCc2cnoc2-3)cc1,30.7%
19,N#Cc1c(-c2cccs2)cc(-c2cnccn2)nc1SCC(=O)NNC(=S)Nc1ccc(F)cc1,79%
20,COc1ccc(C(=O)n2cc(C=O)c3ccccc32)cc1,70.9%
